According to PubChem BioAssay (EPA / NIEHS):
“And” between values parts separate entries of the source, which are not always exact repeats. Equal entries are not always repeated. The source holds several records for some structures; these can differ, active in one and inactive in another. The source made the active and inactive calls. Rule for the calls: active = hit-call score of the fitted dose curve at least 0.9, where 1 is the maximum; inactive = score below 0.9.

Columns and labels:
[1] = read-out: Human Leukocyte Antigen - DR isotype (HLADR), HLA-DRA (gene 3122); experiment: BSK_BE3C_HLADR: BioMAP Diversity Plus: BE3C Assay for Human Leukocyte Antigen - DR isotype (HLADR) Biomarker Activity (AID 2283032); conditions: primary human bronchial epithelial cells; actives raise or lower the signal
Procedure, shortened: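 Signal came from an ELISA for HLA-DR in human bronchial epithelial primary cells harvested 24 h after treatment; gain- and loss-of-signal fitting used DMSO controls as reference.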

[2] = read-out: Vascular cell adhesion molecule 1 (VCAM1), VCAM1 (gene 7412); experiment: BSK_4H_VCAM1: BioMAP Diversity Plus: 4H Assay for Vascular cell adhesion molecule 1 (VCAM1) Biomarker Activity (AID 2283033); conditions: primary human endothelial cells (HUVEC); actives raise or lower the signal
Procedure, shortened: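 Endpoint derived from bidirectional fitting against DMSO controls of VCAM-1 ELISA signal in umbilical vein endothelial cells sampled at 24 h following treatment.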

[3] = read-out: Interferon-gamma inducible Protein 10 (IP10), CXCL10 (gene 3627); experiment: BSK_BE3C_IP10: BioMAP Diversity Plus: BE3C Assay for Interferon-gamma inducible Protein 10 (IP10) Biomarker Activity (AID 2283034); conditions: primary human bronchial epithelial cells; actives raise or lower the signal
Procedure, shortened: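 Using primary human bronchial epithelial cultures, the assay captures IP-10 by ELISA one day (24 h) after exposure. Parallel SRB staining of total protein flags overt cytotoxicity. Fits run bidirectionally relative to DMSO.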

[4] = read-out: Monokine induced gamma interferon (MIG), CXCL9 (gene 4283); experiment: BSK_BE3C_MIG: BioMAP Diversity Plus: BE3C Assay for Monokine induced gamma interferon (MIG) Biomarker Activity (AID 2283035); conditions: primary human bronchial epithelial cells; actives raise or lower the signal;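 note: MIG protein measured by ELISA in BE3C cultures after 24 h of dosing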
Procedure, shortened: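 MIG level was determined by ELISA after 24 h chemical treatment of primary human bronchial epithelial cells. Values were fitted bidirectionally with DMSO as the negative control and activity baseline.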

[5] = read-out: Transforming growth factor beta 1 (TGFb1), TGFB1 (gene 7040); experiment: BSK_BE3C_TGFb1: BioMAP Diversity Plus: BE3C Assay for Transforming growth factor beta 1 (TGFb1) Biomarker Activity (AID 2283036;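 note: TGF-b1 protein level measured by ELISA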); conditions: primary human bronchial epithelial cells; actives raise or lower the signal
Procedure, shortened: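 In this human primary bronchial epithelial system, an ELISA quantified TGF-b1 one day after dosing. Endpoint changes in either direction were fitted relative to DMSO.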

[6] = read-out: urokinase plasminogen activator (uPA), PLAU (gene 5328); experiment: BSK_BE3C_uPA: BioMAP Diversity Plus: BE3C Assay for urokinase plasminogen activator (uPA) Biomarker Activity (AID 2283038); conditions: primary human bronchial epithelial cells; actives raise or lower the signal;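 note: uPA protein level quantified by ELISA in cell cultures; uPA read one day after compound addition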
Procedure, shortened: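 Using confluent primary human lung bronchial epithelial cultures, we dosed chemicals, waited 24 h, then ran a uPA ELISA, fitting bidirectionally against DMSO.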

[7] = read-out: Urokinase-type plasminogen activator receptor (uPAR), PLAUR (gene 5329); experiment: BSK_BE3C_uPAR: BioMAP Diversity Plus: BE3C Assay for Urokinase-type plasminogen activator receptor (uPAR) Biomarker Activity (AID 2283039); conditions: primary human bronchial epithelial cells; actives raise or lower the signal;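 note: uPAR protein level measured by ELISA on the cells; cells exposed to compound for one day before measurement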
Procedure, shortened: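 A uPAR ELISA serves as the readout, taken 24 h after treating primary human bronchial epithelial cells. Responses in either direction are fitted against DMSO, which defines baseline activity.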

[8] = read-out: Interleukin-6 (IL6), IL6 (gene 3569); experiment: BSK_CASM3C_IL6: BioMAP Diversity Plus: CASM3C Assay for Interleukin-6 (IL6) Biomarker Activity for (AID 2283040); conditions: primary human coronary artery smooth muscle cells; actives raise or lower the signal
[9] = read-out: Tissue plasminogen activator (tPA), PLAT (gene 5327); experiment: BSK_BE3C_tPA: BioMAP Diversity Plus: BE3C Assay for Tissue plasminogen activator (tPA) Biomarker Activity (AID 2283041); conditions: primary human bronchial epithelial cells; actives raise or lower the signal
Procedure, shortened: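 Bidirectional curve fitting relative to DMSO defined activity, with tPA detected by ELISA in chemically treated human bronchial epithelial primary cells at 24 hours.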

[10] = read-out: Interleukin-8 (IL8), CXCL8 (gene 3576); experiment: BSK_CASM3C_IL8: BioMAP Diversity Plus: CASM3C Assay for Interleukin-8 (IL8) Biomarker Activity (AID 2283042); conditions: primary human coronary artery smooth muscle cells; actives raise or lower the signal;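 note: IL-8 protein level quantified by ELISA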
[11] = read-out: Human Leukocyte Antigen - DR isotype (HLADR), HLA-DRA (gene 3122); experiment: BSK_CASM3C_HLADR: BioMAP Diversity Plus: CASM3C Assay for Human Leukocyte Antigen - DR isotype (HLADR) Biomarker Activity (AID 2283043); conditions: primary human coronary artery smooth muscle cells; actives raise or lower the signal;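 note: cell-surface HLA-DR protein level quantified by ELISA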
[12] = read-out: Macrophage colony-stimulating factor (MCSF), CSF1 (gene 1435); experiment: BSK_CASM3C_MCSF: BioMAP Diversity Plus: CASM3C Assay for Macrophage colony-stimulating factor (MCSF) Biomarker Activity (AID 2283044); conditions: primary human coronary artery smooth muscle cells; actives raise or lower the signal;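 note: M-CSF protein amount quantified by ELISA after 24 h exposure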
[13] = read-out: Low-density lipoprotein receptor (LDLR), LDLR (gene 3949); experiment: BSK_CASM3C_LDLR: BioMAP Diversity Plus: CASM3C Assay for Low-density lipoprotein receptor (LDLR) Biomarker Activity (AID 2283045); conditions: primary human coronary artery smooth muscle cells; actives raise or lower the signal;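 note: LDLR protein level on the cell surface quantified by ELISA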
[14] = read-out: Monocyte Chemoattractant Protein-1 (MCP1), CCL2 (gene 6347); experiment: BSK_CASM3C_MCP1: BioMAP Diversity Plus: CASM3C Assay for Monocyte Chemoattractant Protein-1 (MCP1) Biomarker Activity (AID 2283046); conditions: primary human coronary artery smooth muscle cells; actives raise or lower the signal;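 note: MCP-1 level quantified by ELISA 24 h after dosing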
[15] = BSK_CASM3C_Proliferation: Cell Proliferation Assessment in the BioMAP Diversity Plus: CASM3C Assay (AID 2283047); conditions: primary human coronary artery smooth muscle cells;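 note: sulforhodamine B total protein stain as relative cell number at 560 nm; sub-confluent cells exposed 48 h before staining; fitted both ways against DMSO so gain or loss of cell number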
[16] = read-out: Monokine induced gamma interferon (MIG), CXCL9 (gene 4283); experiment: BSK_CASM3C_MIG: BioMAP Diversity Plus: CASM3C Assay for Monokine induced gamma interferon (MIG) Biomarker Activity (AID 2283048); conditions: primary human coronary artery smooth muscle cells; actives raise or lower the signal;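 note: MIG protein level measured by ELISA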
[17] = read-out: serum amyloid A (SAA), SAA1 (gene 6288); experiment: BSK_CASM3C_SAA: BioMAP Diversity Plus: CASM3C Assay for serum amyloid A (SAA) Biomarker Activity (AID 2283049); conditions: primary human coronary artery smooth muscle cells; actives raise or lower the signal;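 note: SAA protein level quantified by ELISA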
[18] = BSK_CASM3C_SRB: Viability Assessment in the BioMAP Diversity Plus: CASM3C Assay (AID 2283050); conditions: primary human coronary artery smooth muscle cells;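 note: cells exposed to compound for 24 h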
[19] = read-out: Thrombomodulin, THBD (gene 7056); experiment: BSK_CASM3C_Thrombomodulin: BioMAP Diversity Plus: CASM3C Assay for Thrombomodulin Biomarker Activity (AID 2283051); conditions: primary human coronary artery smooth muscle cells; actives raise or lower the signal;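 note: thrombomodulin protein level measured by ELISA 24 h after dosing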

Measured: AC50

Cc1ccc(-c2c(Cl)nc(C#N)n2S(=O)(=O)N(C)C)cc1
active: [1] 5.94 µM | [2] 16.6 µM | [3] 6.57 µM
inactive: [4] | [5] | [6] | [7] | [8] | [9] | [10] | [11] | [12] | [13] | [14] | [15] | [16] | [17] | [18] | [19]

C=CC1(C)OC(=O)N(c2cc(Cl)cc(Cl)c2)C1=O (stereo not given)
inactive: [1] | [2] | [3] | [4] | [5] | [6] | [7] | [8] | [9] | [10] | [11] | [12] | [13] | [14] | [15] | [16] | [17] | [18] | [19]

CO/C=C(/C(=O)OC)c1ccccc1Oc1cc(Oc2ccccc2C#N)ncn1
inactive: [4] | [5] | [6] | [7] | [8] | [9] | [10] | [11] | [12] | [13] | [14] | [15] | [16] | [17] | [18] | [19]
active: [1] 16.5 µM [middle of 4 runs] | [3] 21.1 µM and 26.1 µM | [8] 15.8 µM and 21.1 µM | [9] 28.2 µM | [14] 30.7 µM and 37.9 µM and 37.6 µM | [15] 13.5 µM and 27.1 µM and 13.9 µM
